# Assays:
# Assay in all cases: SPOT peptide array binding signal intensity (averaged, normalized) (arbitrary units (background-subtracted, floor 0; scale differs between SH3 domains)); higher = stronger binding of the SH3 domain to the peptide
# AgAbp1 = biological target: AgAbp1
# Outline: (§1)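 SH3 domains from four yeast species were expressed as GST fusions in E. coli BL21(DE3) and purified on glutathione Sepharose. Each was incubated at 10 μg/ml overnight at 4°C in TBS-based blocking buffer on cellulose membranes bearing synthetic 15-mer peptides, in which serines replaced cysteines. Bound protein was detected with anti-GST antibody, an HRP anti-mouse secondary and luminol, then imaged and quantified with Genespotter. The binding signal is the normalized, background-subtracted spot intensity averaged over replicates, in arbitrary units that are not the same from one domain to another.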
# AgBbc1 = biological target: AgBbc1
# Outline: as §1
# AgBem1-D1 = biological target: AgBem1-D1
# Outline: as §1
# AgBzz1-D1 = biological target: AgBzz1-D1
# Outline: as §1
# AgBzz1-D2 = biological target: AgBzz1-D2
# Outline: as §1
# AgCyk3 = biological target: AgCyk3
# Outline: as §1
# AgFus1 = biological target: AgFus1
# Outline: as §1
# AgHof1 = biological target: AgHof1
# Outline: as §1
# AgHse1 = biological target: AgHse1
# Outline: as §1
# AgLsb1 = biological target: AgLsb1
# Outline: as §1
# AgLsb4 = biological target: AgLsb4
# Outline: as §1
# AgMyo5 = biological target: AgMyo5
# Outline: as §1
# AgNbp2 = biological target: AgNbp2
# Outline: as §1
# AgRvs167 = biological target: AgRvs167
# Outline: as §1
# AgSho1 = biological target: AgSho1
# Outline: as §1
# AgSla1-D1-D2 = biological target: AgSla1-D1-D2
# Outline: as §1
# AgSla1-D3 = biological target: AgSla1-D3
# Outline: as §1
# CaAbp1-D1 = biological target: CaAbp1-D1
# Outline: as §1
# CaAbp1-D2 = biological target: CaAbp1-D2
# Outline: as §1
# CaBbc1 = biological target: CaBbc1
# Outline: as §1
# CaBem1-D1 = biological target: CaBem1-D1
# Outline: as §1
# CaBzz1-D1 = biological target: CaBzz1-D1
# Outline: as §1
# CaBzz1-D2 = biological target: CaBzz1-D2
# Outline: as §1
# CaCyk3 = biological target: CaCyk3
# Outline: as §1
# CaFus1 = biological target: CaFus1
# Outline: as §1
# CaHof1 = biological target: CaHof1
# Outline: as §1
# CaHse1 = biological target: CaHse1
# Outline: as §1
# CaLsb1 = biological target: CaLsb1
# Outline: as §1
# CaLsb4 = biological target: CaLsb4
# Outline: as §1
# CaMyo5 = biological target: CaMyo5
# Outline: as §1
# CaNbp2 = biological target: CaNbp2
# Outline: as §1
# CaRvs167 = biological target: CaRvs167
# Outline: as §1
# CaRvs167-3 = biological target: CaRvs167-3
# Outline: as §1
# CaSho1 = biological target: CaSho1
# Outline: as §1
# CaSla1-D1-D2 = biological target: CaSla1-D1-D2
# Outline: as §1
# CaSla1-D3 = biological target: CaSla1-D3
# Outline: as §1
# ScAbp1 = biological target: ScAbp1
# Outline: as §1
# ScBbc1 = biological target: ScBbc1
# Outline: as §1
# ScBem1-D1 = biological target: ScBem1-D1
# Outline: as §1
# ScBzz1-D1 = biological target: ScBzz1-D1
# Outline: as §1
# ScBzz1-D2 = biological target: ScBzz1-D2
# Outline: as §1
# ScCyk3 = biological target: ScCyk3
# Outline: as §1
# ScFus1 = biological target: ScFus1
# Outline: as §1
# ScHof1 = biological target: ScHof1
# Outline: as §1
# ScHse1 = biological target: ScHse1
# Outline: as §1
# ScLsb1 = biological target: ScLsb1
# Outline: as §1
# ScLsb2 = biological target: ScLsb2
# Outline: as §1
# ScLsb3 = biological target: ScLsb3
# Outline: as §1
# ScLsb4 = biological target: ScLsb4
# Outline: as §1
# ScMyo3 = biological target: ScMyo3
# Outline: as §1
# ScMyo5 = biological target: ScMyo5
# Outline: as §1
# ScNbp2 = biological target: ScNbp2
# Outline: as §1
# ScPex13 = biological target: ScPex13
# Outline: as §1
# ScRvs167 = biological target: ScRvs167
# Outline: as §1
# ScSho1 = biological target: ScSho1
# Outline: as §1
# ScSla1-D1-D2 = biological target: ScSla1-D1-D2
# Outline: as §1
# ScSla1-D3 = biological target: ScSla1-D3
# Outline: as §1
# SpAbp1-D1 = biological target: SpAbp1-D1
# Outline: as §1
# SpBbc1 = biological target: SpBbc1
# Outline: as §1
# SpBzz1-D1 = biological target: SpBzz1-D1
# Outline: as §1
# SpBzz1-D2 = biological target: SpBzz1-D2
# Outline: as §1
# SpCyk3 = biological target: SpCyk3
# Outline: as §1
# SpHof1 = biological target: SpHof1
# Outline: as §1
# SpHof1-2 = biological target: SpHof1-2
# Outline: as §1
# SpHof1-3 = biological target: SpHof1-3
# Outline: as §1
# SpHse1 = biological target: SpHse1
# Outline: as §1
# SpLsb1 = biological target: SpLsb1
# Outline: as §1
# SpLsb4 = biological target: SpLsb4
# Outline: as §1
# SpMyo1 = biological target: SpMyo1
# Outline: as §1
# SpNbp2 = biological target: SpNbp2
# Outline: as §1
# SpPex13 = biological target: SpPex13
# Outline: as §1
# SpRvs167 = biological target: SpRvs167
# Outline: as §1
# SpSla1-D1-D2 = biological target: SpSla1-D1-D2
# Outline: as §1
# SpSla1-D3 = biological target: SpSla1-D3
# Outline: as §1
binder,measurement,setting,value
GAGERPRLVPRPINV,SPOT peptide array binding signal intensity,AgAbp1,13
same,SPOT peptide array binding signal intensity,AgBbc1,148
same,SPOT peptide array binding signal intensity,AgBem1-D1,23
same,SPOT peptide array binding signal intensity,AgBzz1-D1,27
same,SPOT peptide array binding signal intensity,AgBzz1-D2,33
same,SPOT peptide array binding signal intensity,AgCyk3,6
same,SPOT peptide array binding signal intensity,AgFus1,4.5
same,SPOT peptide array binding signal intensity,AgHof1,8.5
same,SPOT peptide array binding signal intensity,AgHse1,≤ 0
same,SPOT peptide array binding signal intensity,AgLsb1,9
same,SPOT peptide array binding signal intensity,AgLsb4,28
same,SPOT peptide array binding signal intensity,AgMyo5,0.5
same,SPOT peptide array binding signal intensity,AgNbp2,≤ 0
same,SPOT peptide array binding signal intensity,AgRvs167,2
same,SPOT peptide array binding signal intensity,AgSho1,≤ 0
same,SPOT peptide array binding signal intensity,AgSla1-D1-D2,≤ 0
same,SPOT peptide array binding signal intensity,AgSla1-D3,1
same,SPOT peptide array binding signal intensity,CaAbp1-D1,17
same,SPOT peptide array binding signal intensity,CaAbp1-D2,8
same,SPOT peptide array binding signal intensity,CaBbc1,314
same,SPOT peptide array binding signal intensity,CaBem1-D1,68.5
same,SPOT peptide array binding signal intensity,CaBzz1-D1,109
same,SPOT peptide array binding signal intensity,CaBzz1-D2,51.2
same,SPOT peptide array binding signal intensity,CaCyk3,285
same,SPOT peptide array binding signal intensity,CaFus1,≤ 0
same,SPOT peptide array binding signal intensity,CaHof1,0.5
same,SPOT peptide array binding signal intensity,CaHse1,≤ 0
same,SPOT peptide array binding signal intensity,CaLsb1,0.75
same,SPOT peptide array binding signal intensity,CaLsb4,102
same,SPOT peptide array binding signal intensity,CaMyo5,6.5
same,SPOT peptide array binding signal intensity,CaNbp2,≤ 0
same,SPOT peptide array binding signal intensity,CaRvs167,3.5
same,SPOT peptide array binding signal intensity,CaRvs167-3,≤ 0
same,SPOT peptide array binding signal intensity,CaSho1,21
same,SPOT peptide array binding signal intensity,CaSla1-D1-D2,15.5
same,SPOT peptide array binding signal intensity,CaSla1-D3,0.75
same,SPOT peptide array binding signal intensity,ScAbp1,10
same,SPOT peptide array binding signal intensity,ScBbc1,29.5
same,SPOT peptide array binding signal intensity,ScBem1-D1,≤ 0
same,SPOT peptide array binding signal intensity,ScBzz1-D1,13
same,SPOT peptide array binding signal intensity,ScBzz1-D2,44.5
same,SPOT peptide array binding signal intensity,ScCyk3,53
same,SPOT peptide array binding signal intensity,ScFus1,≤ 0
same,SPOT peptide array binding signal intensity,ScHof1,3.25
same,SPOT peptide array binding signal intensity,ScHse1,4.5
same,SPOT peptide array binding signal intensity,ScLsb1,98.2
same,SPOT peptide array binding signal intensity,ScLsb2,4.5
same,SPOT peptide array binding signal intensity,ScLsb3,531
same,SPOT peptide array binding signal intensity,ScLsb4,20
same,SPOT peptide array binding signal intensity,ScMyo3,47.5
same,SPOT peptide array binding signal intensity,ScMyo5,4
same,SPOT peptide array binding signal intensity,ScNbp2,8
same,SPOT peptide array binding signal intensity,ScPex13,1
same,SPOT peptide array binding signal intensity,ScRvs167,91.3
same,SPOT peptide array binding signal intensity,ScSho1,13.5
same,SPOT peptide array binding signal intensity,ScSla1-D1-D2,25.5
same,SPOT peptide array binding signal intensity,ScSla1-D3,20
same,SPOT peptide array binding signal intensity,SpAbp1-D1,11
same,SPOT peptide array binding signal intensity,SpBbc1,22.8
same,SPOT peptide array binding signal intensity,SpBzz1-D1,384
same,SPOT peptide array binding signal intensity,SpBzz1-D2,0.75
same,SPOT peptide array binding signal intensity,SpCyk3,8
same,SPOT peptide array binding signal intensity,SpHof1,5.5
same,SPOT peptide array binding signal intensity,SpHof1-2,6
same,SPOT peptide array binding signal intensity,SpHof1-3,5.75
same,SPOT peptide array binding signal intensity,SpHse1,≤ 0
same,SPOT peptide array binding signal intensity,SpLsb1,410
same,SPOT peptide array binding signal intensity,SpLsb4,740
same,SPOT peptide array binding signal intensity,SpMyo1,4.75
same,SPOT peptide array binding signal intensity,SpNbp2,≤ 0
same,SPOT peptide array binding signal intensity,SpPex13,≤ 0
same,SPOT peptide array binding signal intensity,SpRvs167,6.67
same,SPOT peptide array binding signal intensity,SpSla1-D1-D2,4
same,SPOT peptide array binding signal intensity,SpSla1-D3,1

# From the supplement of paper PMC4466140
